Source: PubChem BioAssay (Tox21)
Where “and” joins values, the source holds several entries; their conditions need not be identical. Equal entries are not always repeated. Records with an inconclusive call do not appear. A call without a number means that no potency is given here. Calls of active or inactive are those of the source. Unless noted, the call rests on the fitted dose curve; in most records, active means well fitted curve in the direction sought with a large enough effect in the repeat runs; inconclusive means weak or mixed curves; inactive means no such curve, though single readings can be large; an effect the other way counts as inactive or inconclusive.

What was measured:
[1] = qHTS assay to identify small molecule antagonists of the glucocorticoid receptor (GR) signaling pathway - cell viability counter screen (AID 720693); further: nearly all actives have a fitted effect of over 55% in size
[2] = qHTS assay for identifying genotoxic compounds that show differential cytotoxicity against isogenic chicken DT40 cell lines with known DNA damage response pathways - wild type cell line (AID 743012); further: nearly all actives have a fitted effect of over 60% in size
Summary of the method: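 Wild-type DT40 cells (300/well) exposed to compounds for 40 hours at 37 C/5% CO2. Viability read by CellTiter-Glo luminescence after 30 min at room temperature.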

[3] = qHTS assay for identifying genotoxic compounds that show differential cytotoxicity against isogenic chicken DT40 cell lines with known DNA damage response pathways - Rev3 mutant cell line (AID 743014); further: nearly all actives have a fitted effect of over 55% in size
[4] = qHTS assay for identifying genotoxic compounds that show differential cytotoxicity against isogenic chicken DT40 cell lines with known DNA damage response pathways - Rad54/Ku70 mutant cell line (AID 743015); further: nearly all actives have a fitted effect of over 60% in size
[5] = qHTS assay to identify small molecule antagonists of the androgen receptor (AR) signaling pathway - cell viability counter screen (AID 743033; further: nearly all actives have a fitted effect of over 45% in size)
[6] = qHTS assay to identify small molecule antagonists of the androgen receptor (AR) signaling pathway using the MDA cell line - cell viability counter screen (AID 743041; further: nearly all actives have a fitted effect of over 45% in size)
Summary of the method: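 Viability counter screen run alongside the AR antagonist reporter: cells seeded 5 h before compound, R1881 added, 16 h incubation at 37C without CO2, fluorescent CellTiter-Fluor signal quantified.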

[7] = qHTS assay to identify small molecule antagonists of the thyroid receptor (TR) signaling pathway - cell viability counter screen (AID 743064); further: nearly all actives have a fitted effect of over 50% in size
Summary of the method: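 Counter screen for cytotoxicity: compound plus T3 (1 nM final) on GH3.TRE-Luc cells, 23.5 h at 37 °C, then fluorescence viability readout with CellTiter-Fluor.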

[8] = qHTS assay to identify small molecule antagonists of the thyroid receptor (TR) signaling pathway (AID 743065); further: series mostly up to about 70 µM; nearly all actives have a fitted effect of over 55% in size
Summary of the method: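 GH3.TRE-Luc rat pituitary cells carrying two TR response elements driving luciferase were plated for 4 h, given compound plus 1 nM T3 (final), and incubated 23.5 h at 37 C. ONE-Glo luminescence measured reporter inhibition; CellTiter-Fluor fluorescence tracked cytotoxicity.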

[9] = system: thyroid hormone receptor (rat, GH3 cells); assay: qHTS assay to identify small molecule agonists of the thyroid receptor (TR) signaling pathway (AID 743066; calls by dose curve; further: potency means the concentration at half of the fitted maximal effect)
[10] = molecular target: Estrogen receptor (Homo sapiens) (UniProt P03372); assay: qHTS assay to identify small molecule antagonists of the estrogen receptor alpha (ER-alpha) signaling pathway (AID 743069; active means well fitted curve in the direction sought with a large enough effect in the signal ratio in the repeat runs, not every such curve was filed as active; the % refers to the signal ratio)
Summary of the method: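 Estradiol-stimulated ER-alpha-UAS-bla HEK293 cells, 18 hr compound exposure at 37C. LiveBLAzer B/G substrate, 2 hr RT, fluorescence read.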

[11] = qHTS assay to identify small molecule antagonists of the estrogen receptor alpha (ER-alpha) signaling pathway - cell viability counter screen (AID 743074; calls by dose curve;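 further: HEK293 cells carrying ER-alpha-UAS-bla reporter stimulated with 17beta-estradiol; nearly all actives have a fitted effect of over 45% in size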)
[12] = molecular target: Estrogen receptor (Homo sapiens) (UniProt P03372); assay: qHTS assay to identify small molecule agonists of the estrogen receptor alpha (ER-alpha) signaling pathway (AID 743075; calls by dose curve;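 further: HEK293 GripTite cells with ER-alpha and UAS-driven beta-lactamase reporter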)
[13] = molecular target: Estrogen receptor (Homo sapiens) (UniProt P03372); assay: qHTS assay to identify small molecule agonists of the estrogen receptor alpha (ER-alpha) signaling pathway using the BG1 cell line (AID 743079); further: nearly all actives have a fitted effect of over 20% in size
[14] = qHTS assay to identify small molecule antagonists of the estrogen receptor alpha (ER-alpha) signaling pathway using the BG1 cell line (AID 743080; calls by dose curve;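 further: BG1 cells stimulated with 17beta-estradiol alongside compound; series mostly up to about 70 µM; nearly all actives have a fitted effect of over 25% in size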)
Summary of the method: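 Quantitative HTS on the Tox21 10K library: BG1 cells with endogenous ER-alpha and ERE-luciferase reporter, 17beta-estradiol stimulation, 21.5 h compound exposure, luminescence endpoint with parallel fluorescence cytotoxicity counter-read.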

[15] = qHTS assay to identify small molecule antagonists of the estrogen receptor alpha (ER-alpha) signaling pathway using the BG1 cell line - cell viability counter screen (AID 743081);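 further: compound given together with 17beta-estradiol as the ER stimulus; series mostly up to about 70 µM; nearly all actives have a fitted effect of over 45% in size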
[16] = molecular target: Aromatase (Homo sapiens) (UniProt P11511); assay: qHTS assay to identify aromatase inhibitors (AID 743083); further: series mostly up to about 70 µM; nearly all actives have a fitted effect of over 55% in size
[17] = molecular target: Androgen receptor (Homo sapiens) (UniProt P10275); assay: qHTS assay to identify small molecule antagonists of the androgen receptor (AR) signaling pathway (AID 743035; active means well fitted inhibition curve with a large enough effect in the signal ratio in the repeat runs, not every such curve was filed as active; the % refers to the signal ratio)
Summary of the method: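 HEK293 cells stably carrying UAS-beta-lactamase reporter, 2,000/well, given compounds plus R1881 agonist and incubated 16 h at 37C. LiveBLAzer B/G FRET substrate then added for 2 h at room temperature before fluorescence reading.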

[18] = molecular target: Androgen receptor (Homo sapiens) (UniProt P10275); assay: qHTS assay to identify small molecule agonists of the androgen receptor (AR) signaling pathway (AID 743036; active means well fitted activation curve with a large enough effect in the signal ratio in the repeat runs, with a control signal flat, not every such curve was filed as active; the % refers to the signal ratio)
Summary of the method: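 In this Tox21 qHTS, 2,000 HEK293 AR-bla cells per well were incubated with compounds for 16 h at 37C and 5% CO2. Fluorescence intensity was recorded 2 h after adding LiveBLAzer B/G FRET substrate at room temperature.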

[19] = molecular target: Androgen receptor (Homo sapiens) (UniProt P10275); assay: qHTS assay to identify small molecule agonists of the androgen receptor (AR) signaling pathway using the MDA cell line (AID 743040; further: nearly all actives have a fitted effect of over 20% in size)
Summary of the method: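 Luminescence from ONE-Glo, read after 30 min at room temperature, reflects MMTV-driven luciferase in MDA-kb2 cells (AR- and GR-responsive). Treatment lasted 16 h at 37C, 0% CO2.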

[20] = molecular target: Androgen receptor (Homo sapiens) (UniProt P10275); assay: qHTS assay to identify small molecule antagonists of the androgen receptor (AR) signaling pathway using the MDA cell line (AID 743042; further: nearly all actives have a fitted effect of over 55% in size)
Summary of the method: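 MDA-kb2 cells (human breast carcinoma, stably carrying an MMTV-luciferase reporter responsive to AR and GR) were plated at 3,000 cells/well and preincubated 5 hr at 37C, then given compound plus R1881 agonist for 16 h. ONE-Glo luminescence was read.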

Estrogen receptor (Homo sapiens), sequence (P03372 whole entry, looked up): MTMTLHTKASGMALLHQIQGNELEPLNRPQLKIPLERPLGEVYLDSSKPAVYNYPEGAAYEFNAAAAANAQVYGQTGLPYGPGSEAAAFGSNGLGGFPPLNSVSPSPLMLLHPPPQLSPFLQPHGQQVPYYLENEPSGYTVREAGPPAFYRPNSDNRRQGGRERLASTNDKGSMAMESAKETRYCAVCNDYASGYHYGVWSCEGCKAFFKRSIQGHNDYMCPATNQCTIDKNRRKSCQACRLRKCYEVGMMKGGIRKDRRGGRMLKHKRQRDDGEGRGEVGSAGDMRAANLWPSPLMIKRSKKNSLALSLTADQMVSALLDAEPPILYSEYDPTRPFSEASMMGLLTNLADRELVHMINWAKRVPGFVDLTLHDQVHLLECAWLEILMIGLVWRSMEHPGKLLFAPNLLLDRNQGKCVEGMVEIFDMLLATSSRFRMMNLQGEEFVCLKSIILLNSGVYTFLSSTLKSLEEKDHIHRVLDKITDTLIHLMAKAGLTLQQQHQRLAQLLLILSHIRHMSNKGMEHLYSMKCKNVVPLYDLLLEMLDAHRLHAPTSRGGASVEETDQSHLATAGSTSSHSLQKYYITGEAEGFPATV
Aromatase (Homo sapiens), sequence (P11511 whole entry, looked up): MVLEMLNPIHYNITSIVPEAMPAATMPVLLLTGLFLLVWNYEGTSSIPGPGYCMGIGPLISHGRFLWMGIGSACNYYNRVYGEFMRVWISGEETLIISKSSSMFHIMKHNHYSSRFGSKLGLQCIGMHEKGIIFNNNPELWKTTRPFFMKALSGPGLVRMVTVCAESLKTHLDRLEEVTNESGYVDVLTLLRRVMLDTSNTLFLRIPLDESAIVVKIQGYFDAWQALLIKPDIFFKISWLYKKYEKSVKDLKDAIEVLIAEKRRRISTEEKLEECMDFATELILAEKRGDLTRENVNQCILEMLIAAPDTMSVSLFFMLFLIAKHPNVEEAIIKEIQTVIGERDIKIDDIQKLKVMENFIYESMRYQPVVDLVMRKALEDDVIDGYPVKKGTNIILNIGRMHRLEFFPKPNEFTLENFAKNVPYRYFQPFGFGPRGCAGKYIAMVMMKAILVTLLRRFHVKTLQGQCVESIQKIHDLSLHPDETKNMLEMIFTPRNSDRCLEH
Androgen receptor (Homo sapiens), sequence (P10275 whole entry, looked up): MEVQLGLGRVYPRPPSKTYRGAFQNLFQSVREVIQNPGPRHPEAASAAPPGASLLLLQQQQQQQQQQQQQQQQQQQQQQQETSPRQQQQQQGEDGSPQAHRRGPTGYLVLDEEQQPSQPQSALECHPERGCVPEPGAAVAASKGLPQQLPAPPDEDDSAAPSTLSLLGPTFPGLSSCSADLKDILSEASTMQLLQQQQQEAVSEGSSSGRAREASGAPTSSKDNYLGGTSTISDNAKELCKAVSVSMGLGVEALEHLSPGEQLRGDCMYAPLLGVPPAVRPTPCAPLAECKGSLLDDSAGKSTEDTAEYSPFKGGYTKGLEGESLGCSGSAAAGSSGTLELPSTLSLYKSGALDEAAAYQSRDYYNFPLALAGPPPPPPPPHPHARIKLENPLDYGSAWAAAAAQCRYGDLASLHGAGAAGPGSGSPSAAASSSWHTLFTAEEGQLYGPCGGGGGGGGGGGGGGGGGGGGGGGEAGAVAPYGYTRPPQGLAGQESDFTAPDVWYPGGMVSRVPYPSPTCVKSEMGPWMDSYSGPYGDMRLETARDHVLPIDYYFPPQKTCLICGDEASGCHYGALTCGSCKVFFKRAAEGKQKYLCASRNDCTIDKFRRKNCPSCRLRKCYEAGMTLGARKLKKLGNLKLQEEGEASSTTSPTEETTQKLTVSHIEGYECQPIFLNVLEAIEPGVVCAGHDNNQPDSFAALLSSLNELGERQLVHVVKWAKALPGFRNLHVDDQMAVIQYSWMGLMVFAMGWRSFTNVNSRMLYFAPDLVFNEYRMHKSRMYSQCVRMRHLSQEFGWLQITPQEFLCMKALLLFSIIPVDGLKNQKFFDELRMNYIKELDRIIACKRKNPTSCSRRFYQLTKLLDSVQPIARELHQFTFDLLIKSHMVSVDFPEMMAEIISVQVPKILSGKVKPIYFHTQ

| Structure (SMILES) | outcome [1] | Potency [2] | Potency [3] | Potency [4] | Potency [5] | Potency [6] | Potency [7] | Potency [8] | Potency [9] | Potency [10] | outcome [11] | Potency [12] | Potency [13] | Potency [14] | Potency [15] | Potency [16] | outcome [17] | Potency [18] | Potency [19] | outcome [20] |
| --- | --- | --- | --- | --- | --- | --- | --- | --- | --- | --- | --- | --- | --- | --- | --- | --- | --- | --- | --- | --- |
| CCCCCCOCCO | inactive | inactive | inactive | inactive | inactive | inactive | inactive | inactive | inactive | inactive | inactive | inactive | inactive | inactive | inactive | inactive |  |  |  |  |
| C=C(C)C(=O)OCCOCCOCCOC(=O)C(=C)C | inactive | inactive | inactive | inactive | inactive | inactive | inactive | inactive | inactive |  | inactive |  |  |  | inactive | inactive |  |  |  |  |
| O=[N+]([O-])c1ccc(/C=C/c2ccc([N+](=O)[O-])cc2S(=O)(=O)O)c(S(=O)(=O)O)c1 | inactive | inactive | inactive | inactive | inactive | inactive | inactive | inactive | inactive | inactive | inactive | inactive | inactive | inactive | inactive | inactive |  |  |  |  |
| CCCCCCCCCCCCS | inactive | inactive | inactive | inactive | inactive | inactive | inactive | inactive | inactive | inactive | inactive | inactive | inactive |  | inactive | inactive |  |  |  |  |
| N[C@@H](Cc1cc(I)c(Oc2cc(I)c(O)c(I)c2)c(I)c1)C(=O)O | inactive | inactive | inactive | inactive | inactive | inactive | inactive | inactive | 8.4 nM (active) and 10.9 nM (active) |  | inactive |  |  |  | inactive | inactive |  |  |  |  |
| CCCCCC1=CCCC1=O | inactive | inactive | inactive | inactive | inactive | inactive |  | inactive | inactive | inactive | inactive | inactive | inactive |  | inactive | inactive |  |  |  |  |
| CCCC(C)=O | inactive | inactive | inactive | inactive | inactive | inactive | inactive | inactive | inactive |  | inactive |  |  |  | inactive | inactive |  |  |  |  |
| CCCCC(CC)CO (stereo not drawn) | inactive | inactive | inactive | inactive | inactive | inactive | inactive | inactive | inactive |  | inactive |  |  |  | inactive | inactive |  |  |  |  |
| CC(c1cc2ccccc2s1)N(O)C(N)=O (stereo not drawn) | inactive | inactive | inactive | inactive |  | inactive | inactive | inactive | inactive | inactive | inactive | inactive | inactive |  | inactive | inactive | inactive | inactive | inactive | inactive |
| CCCCCC(N)=O | inactive | inactive | inactive | inactive | inactive | inactive | inactive | inactive | inactive |  | inactive |  |  |  | inactive | inactive |  |  |  |  |
| CN(C)CCOCCN(C)C | inactive | inactive | inactive | inactive | inactive | inactive | inactive | inactive | inactive |  | inactive |  |  |  | inactive | inactive |  |  |  |  |
| O=C(O)c1ccc2c(c1)C(=O)OC2=O | inactive | inactive | inactive | inactive |  | inactive | inactive | inactive | inactive | inactive |  | inactive | inactive |  | inactive | inactive | inactive | inactive | inactive | inactive |
| c1c[nH]cn1 | inactive | inactive | inactive | inactive |  | inactive | inactive | inactive | inactive | inactive | inactive | inactive | inactive | inactive | inactive | inactive |  |  |  |  |
| CCCCCCCCCCCCc1ccccc1 | inactive | inactive | inactive | inactive | inactive | inactive | inactive |  |  |  | inactive |  |  |  | inactive | inactive |  |  |  |  |
| O=C(O)c1ccccc1C(c1ccc(O)cc1)c1ccc(O)cc1 | inactive | inactive | inactive | inactive |  | inactive | inactive | inactive | inactive | inactive |  | inactive | inactive | inactive | inactive | inactive | inactive | inactive | inactive | inactive |
| CC1=CCC2CC1C2(C)C (stereo not drawn) | inactive | inactive | inactive | inactive |  | inactive | inactive | inactive | inactive | inactive | inactive | inactive | inactive | inactive | inactive | inactive |  |  |  |  |
| CC(=O)Nc1cccc(O)c1 | inactive | inactive | inactive | inactive |  | inactive | inactive | inactive | inactive | inactive | inactive | inactive | inactive | inactive | inactive | inactive |  |  |  |  |
| ON=C1CCCCC1 | inactive | inactive | inactive | inactive | inactive | inactive | inactive | inactive | inactive |  | inactive |  |  |  | inactive | inactive |  |  |  |  |
